This is part of a sample that, as a whole, favours compounds with a hit. Of some 83,000 tested, about 20% had one in any assay.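 The test compound was applied at a single concentration to cells in 96-well plates for 48 hours, and percent growth was recorded.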 Values without a mark were called inactive. Active and inactive are the calls of the source. The calls were made as follows: active = growth percent below 10; inactive = the rest.
Tests used:
Test in all cases: NCI-60 one-dose screen, 48 h (100 = growth as untreated, 0 = no growth, -100 = all killed)
Details in all cases: 10 µM
[1] = system: NCI-H23 lung
[2] = system: NCI-H226 lung
[3] = system: NCI-H322M lung
[4] = system: HOP-62 NSCLC
[5] = system: NCI-H460 lung
[6] = system: NCI-H522 lung
[7] = system: A549/ATCC NSCLC
[8] = system: 786-0 renal
[9] = system: COLO 205 colon

**Q.** For `COC(=O)c1ccccc1N(C)C`, which growth [1] is on record?
**A.** 97.7%

**Q.** What about the growth [2] of the same compound?
**A.** 99.3%

**Q.** And the growth [3]?
**A.** 104%

**Q.** What about the growth [4] of the same compound?
**A.** 89.7%

**Q.** What about the growth [5] of the same compound?
**A.** 110%

**Q.** What about the growth [6] of the same compound?
**A.** 99.1%

**Q.** What about the growth [7] of the same compound?
**A.** 92.7%

**Q.** And the growth [8]?
**A.** 102%

**Q.** What about the growth [9] of the same compound?
**A.** 101%

**Q.** Which results are given for `CC1=CC(=O)c2ccccc2C1=O`?
**A.** growth [1]: 101%; growth [2]: 101%; growth [3]: 99.2%; growth [4]: 105%; growth [5]: 115%; growth [6]: 114%; growth [7]: 94.1%; growth [8]: 106%; growth [9]: 108%

**Q.** For `CC1Cc2ccccc2O1` (configuration not stated), which growth [1] is on record?
**A.** 98.6%

**Q.** What about the growth [2] of the same compound?
**A.** 107%

**Q.** What about the growth [3] of the same compound?
**A.** 131%

**Q.** What about the growth [4] of the same compound?
**A.** 108%

**Q.** What about the growth [5] of the same compound?
**A.** 109%

**Q.** And the growth [6]?
**A.** 114%

**Q.** What about the growth [7] of the same compound?
**A.** 103%

**Q.** And the growth [8]?
**A.** 109%

**Q.** What about the growth [9] of the same compound?
**A.** 110%

**Q.** How did the growth [1] turn out when `CCCNc1ccc(C2=NCCCN2)cc1` was run?
**A.** 95.6%

**Q.** And the growth [2]?
**A.** 104%

**Q.** What about the growth [3] of the same compound?
**A.** 88.7%

**Q.** What about the growth [4] of the same compound?
**A.** 94.9%

**Q.** And the growth [5]?
**A.** 103%

**Q.** And the growth [6]?
**A.** 94.2%

**Q.** And the growth [7]?
**A.** 79.2%

**Q.** And the growth [8]?
**A.** 88.9%

**Q.** What about the growth [9] of the same compound?
**A.** 99.5%

**Q.** `CCCCC/C=N/Nc1nc(C)cc(=O)[nH]1` was tested. Which growth [1] did it give?
**A.** 98.7%

**Q.** And the growth [2]?
**A.** 97.5%

**Q.** What about the growth [3] of the same compound?
**A.** 100%

**Q.** And the growth [4]?
**A.** 117%

**Q.** And the growth [5]?
**A.** 107%

**Q.** And the growth [6]?
**A.** 112%

**Q.** And the growth [7]?
**A.** 86.8%

**Q.** What about the growth [8] of the same compound?
**A.** 102%

**Q.** And the growth [9]?
**A.** 121%

**Q.** What does the source list for `O=S(=O)(O)C(Nc1ccccc1)c1ccccc1` (configuration not stated)?
**A.** growth [1]: 103%; growth [2]: 91.5%; growth [3]: 97.6%; growth [4]: 100%; growth [5]: 102%; growth [6]: 102%; growth [7]: 103%; growth [8]: 100%; growth [9]: 103%

**Q.** How did the growth [1] turn out when `Cc1cc(=O)[nH]c(NN=C2CCCC2)n1` was run?
**A.** 122%

**Q.** And the growth [2]?
**A.** 101%

**Q.** What about the growth [3] of the same compound?
**A.** 108%

**Q.** What about the growth [4] of the same compound?
**A.** 105%

**Q.** And the growth [5]?
**A.** 116%

**Q.** What about the growth [6] of the same compound?
**A.** 103%

**Q.** What about the growth [7] of the same compound?
**A.** 123%

**Q.** And the growth [8]?
**A.** 102%

**Q.** What about the growth [9] of the same compound?
**A.** 118%

**Q.** For `c1ccc(Sc2ccccc2)cc1`, which growth [1] is on record?
**A.** 105%

**Q.** What about the growth [2] of the same compound?
**A.** 103%

**Q.** What about the growth [3] of the same compound?
**A.** 118%

**Q.** What about the growth [4] of the same compound?
**A.** 104%

**Q.** And the growth [5]?
**A.** 106%

**Q.** And the growth [6]?
**A.** 139%

**Q.** And the growth [7]?
**A.** 96.6%

**Q.** What about the growth [8] of the same compound?
**A.** 113%

**Q.** What about the growth [9] of the same compound?
**A.** 115%

**Q.** What does the source list for `COc1cc(OC)c2ccc(=O)oc2c1`?
**A.** growth [1]: 101%; growth [2]: 114%; growth [3]: 107%; growth [4]: 101%; growth [5]: 104%; growth [6]: 116%; growth [7]: 97%; growth [8]: 105%; growth [9]: 107%

**Q.** `CCNCCCCNCCCCNCCCCNCCCCNCC` was tested. Which growth [1] did it give?
**A.** 49.5%

**Q.** What about the growth [2] of the same compound?
**A.** 134%

**Q.** And the growth [3]?
**A.** 42.1%

**Q.** And the growth [4]?
**A.** 113%

**Q.** And the growth [5]?
**A.** 76.1%

**Q.** What about the growth [6] of the same compound?
**A.** 87.3%

**Q.** What about the growth [7] of the same compound?
**A.** 54.4%

**Q.** What about the growth [8] of the same compound?
**A.** 150%

**Q.** And the growth [9]?
**A.** 69.1%

**Q.** What does the source list for `CC(=O)CC(=O)N(C)C`?
**A.** growth [1]: 102%; growth [2]: 94.5%; growth [3]: 101%; growth [4]: 98.8%; growth [5]: 104%; growth [6]: 88.5%; growth [7]: 101%; growth [8]: 97.8%; growth [9]: 115%

**Q.** With `O=C(O)C(Cc1ccccc1)C(=O)O` as the compound, how does the growth [1] read?
**A.** 95.1%

**Q.** What about the growth [2] of the same compound?
**A.** 95.5%

**Q.** What about the growth [3] of the same compound?
**A.** 105%

**Q.** What about the growth [4] of the same compound?
**A.** 118%

**Q.** And the growth [5]?
**A.** 101%

**Q.** And the growth [6]?
**A.** 106%

**Q.** And the growth [7]?
**A.** 103%

**Q.** What about the growth [8] of the same compound?
**A.** 99.4%

**Q.** What about the growth [9] of the same compound?
**A.** 110%

**Q.** What does the source list for `O=C(Nc1cccc(NC(=O)Nc2cc(C(F)(F)F)ccc2Cl)c1)Nc1cc(C(F)(F)F)ccc1Cl`?
**A.** growth [1]: 20.4%; growth [2]: 34.3%; growth [3]: 38%; growth [4]: 21.8%; growth [5]: 4.58% (active); growth [6]: -27.7% (active); growth [7]: 11.6%; growth [8]: 51.7%; growth [9]: 1.37% (active)

**Q.** How did the growth [1] turn out when `O=C(O)CCCCNC(=O)c1ccccc1` was run?
**A.** 91%

**Q.** And the growth [2]?
**A.** 92.3%

**Q.** And the growth [3]?
**A.** 106%

**Q.** And the growth [4]?
**A.** 90.8%

**Q.** What about the growth [5] of the same compound?
**A.** 106%

**Q.** And the growth [6]?
**A.** 89.4%

**Q.** What about the growth [7] of the same compound?
**A.** 98.4%

**Q.** What about the growth [8] of the same compound?
**A.** 97.5%

**Q.** And the growth [9]?
**A.** 108%

**Q.** Which growth [1] does the source give for `NC(N)=Nc1cc2ccccc2c2ccccc12` here?
**A.** 86.7%

**Q.** And the growth [2]?
**A.** 89.5%

**Q.** What about the growth [3] of the same compound?
**A.** 98.7%

**Q.** And the growth [4]?
**A.** 101%

**Q.** What about the growth [5] of the same compound?
**A.** 86.8%

**Q.** What about the growth [6] of the same compound?
**A.** -49.2% (active)

**Q.** What about the growth [7] of the same compound?
**A.** 27.8%

**Q.** What about the growth [8] of the same compound?
**A.** 90.6%

**Q.** What about the growth [9] of the same compound?
**A.** 44.9%

**Q.** Which results are given for `Nc1nc(OCc2ccccc2)c2[nH]cnc2n1`?
**A.** growth [1]: 93.6%; growth [2]: 96%; growth [3]: 118%; growth [4]: 100%; growth [5]: 107%; growth [6]: 86.5%; growth [7]: 105%; growth [8]: 87.1%; growth [9]: 114%

**Q.** Which results are given for `COC(=O)c1ccccc1Br`?
**A.** growth [1]: 107%; growth [2]: 104%; growth [3]: 95.6%; growth [4]: 77.9%; growth [5]: 107%; growth [6]: 94.2%; growth [7]: 103%; growth [8]: 97%; growth [9]: 116%

**Q.** Which results are given for `O=C(Cc1ccccc1)Cc1ccccc1`?
**A.** growth [1]: 103%; growth [2]: 100%; growth [3]: 104%; growth [4]: 110%; growth [5]: 102%; growth [6]: 97%; growth [7]: 96%; growth [8]: 95.2%; growth [9]: 110%

**Q.** For `CC(C)=NNc1ccc([N+](=O)[O-])cc1[N+](=O)[O-]`, which growth [1] is on record?
**A.** 95.5%

**Q.** And the growth [2]?
**A.** 98.3%

**Q.** What about the growth [3] of the same compound?
**A.** 87.9%

**Q.** What about the growth [4] of the same compound?
**A.** 87.9%

**Q.** What about the growth [5] of the same compound?
**A.** 88.1%

**Q.** And the growth [6]?
**A.** 82.1%

**Q.** What about the growth [7] of the same compound?
**A.** 83.2%

**Q.** And the growth [8]?
**A.** 93.8%

**Q.** And the growth [9]?
**A.** 84.9%

**Q.** What does the source list for `N#C/C(=C\c1cc(O)c(O)c(O)c1)C(N)=O`?
**A.** growth [1]: 102%; growth [2]: 108%; growth [3]: 110%; growth [4]: 97.2%; growth [5]: 110%; growth [6]: 76.5%; growth [7]: 105%; growth [8]: 94.6%; growth [9]: 104%

**Q.** With `CNC(=O)c1ccccc1CC1(O)c2ccccc2Oc2ccccc21` as the compound, how does the growth [1] read?
**A.** 71.5%

**Q.** And the growth [2]?
**A.** 77%

**Q.** And the growth [3]?
**A.** 51.8%

**Q.** And the growth [4]?
**A.** 71.4%

**Q.** What about the growth [5] of the same compound?
**A.** 33.7%

**Q.** What about the growth [6] of the same compound?
**A.** 24.8%

**Q.** What about the growth [7] of the same compound?
**A.** 41.8%

**Q.** What about the growth [8] of the same compound?
**A.** 74.8%

**Q.** What about the growth [9] of the same compound?
**A.** 38%

**Q.** How did the growth [1] turn out when `O=C(/C=C\c1ccc(O)cc1)c1ccccc1` was run?
**A.** 102%

**Q.** What about the growth [2] of the same compound?
**A.** 107%

**Q.** And the growth [3]?
**A.** 101%

**Q.** What about the growth [4] of the same compound?
**A.** 110%

**Q.** And the growth [5]?
**A.** 113%

**Q.** What about the growth [6] of the same compound?
**A.** -31.4% (active)

**Q.** What about the growth [7] of the same compound?
**A.** 94.2%

**Q.** And the growth [8]?
**A.** 97.8%

**Q.** What about the growth [9] of the same compound?
**A.** 98%

**Q.** Which growth [1] does the source give for `CSC[C@H](NC(=O)COc1cccc2cnccc12)C(=O)NC(Cc1ccccc1)C(O)C(=O)N1CSC[C@H]1C(=O)NC(C)(C)C` (some centres not stated) here?
**A.** 106%

**Q.** And the growth [2]?
**A.** 105%

**Q.** What about the growth [3] of the same compound?
**A.** 95.7%

**Q.** What about the growth [4] of the same compound?
**A.** 110%

**Q.** And the growth [5]?
**A.** 125%

**Q.** What about the growth [6] of the same compound?
**A.** 72.3%

**Q.** What about the growth [7] of the same compound?
**A.** 110%

**Q.** And the growth [8]?
**A.** 80.3%

**Q.** And the growth [9]?
**A.** 106%
